SMILES strings stand for the structures. This is part of a sample that, as a whole, favours compounds with a hit. Of some 83,000 tested, about 20% had one in any assay.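 Compound tested at a single concentration for 48 hours in 96-well plates; a percent growth value below 10 was scored as active.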 A number with no mark means an inactive call. Active and inactive are the calls of the source.

Some test systems named below: NCI-H23 lung; NCI-H226 lung; NCI-H322M lung; HOP-62 NSCLC; NCI-H460 lung; HOP-92 NSCLC; NCI-H522 lung; A549/ATCC NSCLC; 786-0 renal; COLO 205 colon.
Assay in all cases: NCI-60 one-dose screen, 48 h (100 = growth as untreated, 0 = no growth, -100 = all killed)
Common to all, as to settings: 10 µM unless noted

As for `CC1OC(n2c3ccccc3c3c4c(c5c6ccccc6[nH]c5c32)C(=O)N(CCN2CCCC2)C4=O)CC(O)C1O` (stereo not given), the growth in the assay with NCI-H23 lung was 41%; in the assay on NCI-H226 lung it was 43.1%; with NCI-H322M lung it was 58.2%; with HOP-62 NSCLC, 35.2%; in the assay on NCI-H460 lung, -61.3% (active); in the assay with HOP-92 NSCLC, 86.6%. Also, the growth with NCI-H522 lung was 24.5%; with A549/ATCC NSCLC, 15.3%; in the assay on 786-0 renal, 18%; with COLO 205 colon, 24.8%.

Take `Nc1nc2ccc(-c3nc4ccc5[nH]ncc5c4c4c3CCCC4)cc2s1`: the growth was 100% in the assay on NCI-H23 lung; 112% in the assay with NCI-H226 lung; 101% in the assay with NCI-H322M lung; 101% with HOP-62 NSCLC; 107% in the assay with NCI-H460 lung; 106% in the assay on HOP-92 NSCLC. The growth with NCI-H522 lung is 86.8%; with A549/ATCC NSCLC, 91.8%; with 786-0 renal it was 108%; in the assay on COLO 205 colon it was 106%.

Regarding `CC(C)(C)[Si](C)(C)OC1[C@@H](CNC(=O)NC(=O)NC(N)=O)O[C@@H](n2cnc3c(NC(=O)Nc4ccccc4)ncnc32)[C@H]1O[Si](C)(C)C(C)(C)C` (stereo not given in full), the growth in the assay on NCI-H23 lung was 75.4%; in the assay on NCI-H226 lung, 69.4%; in the assay with NCI-H322M lung, 87.1%; in the assay with HOP-62 NSCLC it was 71%; in the assay with NCI-H460 lung, 27.4%; with HOP-92 NSCLC, 92%. In addition, the growth is 43.3% in the assay with NCI-H522 lung, 44.1% in the assay on A549/ATCC NSCLC, 90.9% with 786-0 renal and 54.3% in the assay on COLO 205 colon.

For the compound `Cc1ccc(Nn2c(SCC(=O)Nc3nc(-c4ccccc4)cs3)nc(C)c2C)cc1`, the growth is 39.4% with NCI-H23 lung; 46.3% with NCI-H226 lung; 96% with NCI-H322M lung; 73.1% in the assay with HOP-62 NSCLC; 78.1% with NCI-H460 lung; 59.9% with HOP-92 NSCLC. Besides, the growth with NCI-H522 lung is 49.7%; with A549/ATCC NSCLC it was 46.3%; in the assay with 786-0 renal, 82.3%; with COLO 205 colon, 27.1%.

Consider `CCN(CC)CCCCCNc1cc(OC(=O)c2ccc(Cl)cc2)cc2cccnc12`, for which the growth in the assay with NCI-H23 lung is 93.9%; in the assay with NCI-H226 lung it was 105%; in the assay on NCI-H322M lung, 106%; with HOP-62 NSCLC, 95.8%; in the assay on NCI-H460 lung, 110%; with HOP-92 NSCLC, 38.2%. Also, the growth is 24.4% in the assay on NCI-H522 lung, 95.3% with A549/ATCC NSCLC, 106% with 786-0 renal and 33.9% in the assay with COLO 205 colon.

For `CC1=NC2=Nn3c(c4cnn(-c5ccccc5)c4n/c3=N\N)NN2C(c2ccccc2)=C1`, the growth in the assay on NCI-H23 lung is 87.5%; in the assay with NCI-H226 lung, 90.7%; in the assay with NCI-H322M lung it was 87.6%; in the assay on HOP-62 NSCLC, 96.1%; with NCI-H460 lung it was 88.5%; in the assay on HOP-92 NSCLC, 74.3%. The growth in the assay with NCI-H522 lung is 89%; in the assay with A549/ATCC NSCLC it was 96%; in the assay with 786-0 renal it was 104%; with COLO 205 colon it was 107%.

With `CCC(=C(c1ccc(OCCN2CCCCC2)cc1)c1ccc(OCCN2CCCCC2)cc1)c1ccc(Cl)cc1`, the growth was -81% (active) in the assay with NCI-H23 lung; -66.4% (active) with NCI-H226 lung; -99% (active) in the assay on NCI-H322M lung; -73.7% (active) with HOP-62 NSCLC; -80.5% (active) with NCI-H460 lung; -83.6% (active) with HOP-92 NSCLC. Besides, the growth was -69.7% (active) in the assay with NCI-H522 lung, -72.2% (active) in the assay with A549/ATCC NSCLC, -88.8% (active) with 786-0 renal and -66.3% (active) in the assay on COLO 205 colon.

Take `O=C(NCCCl)Nc1ncccc1OCc1ccccc1`: the growth is 99.6% in the assay with NCI-H23 lung; 104% in the assay on NCI-H226 lung; 92.4% in the assay with NCI-H322M lung; 100% in the assay with HOP-62 NSCLC; 101% in the assay with NCI-H460 lung; 103% with HOP-92 NSCLC. In addition, the growth is 85.3% in the assay on NCI-H522 lung, 103% in the assay with A549/ATCC NSCLC, 100% in the assay on 786-0 renal and 106% with COLO 205 colon.

`Nc1c(C(=O)Nc2ccncc2)sc2nc3c(cc12)C(O)CCC3` (stereo not given): the growth in the assay with NCI-H23 lung is 93.3%; with NCI-H226 lung it was 90.2%; with NCI-H322M lung, 84.1%; in the assay with HOP-62 NSCLC it was 98.7%; in the assay with NCI-H460 lung, 102%; with HOP-92 NSCLC, 88.2%. Moreover, the growth with NCI-H522 lung is 78.8%; with A549/ATCC NSCLC it was 91.9%; with 786-0 renal, 93.8%; with COLO 205 colon it was 113%.

For the compound `CC(C)=CCCC(C)c1ccc(C)c2c1OCN(CCCCCO)C2` (stereo not given), the growth with NCI-H23 lung was 91.3%; in the assay with NCI-H226 lung it was 98.4%; with NCI-H322M lung, 102%; in the assay on HOP-62 NSCLC, 92.5%; with NCI-H460 lung, 81.1%; in the assay with HOP-92 NSCLC it was 27.7%. In addition, the growth was -1.75% (active) with NCI-H522 lung, 82.5% with A549/ATCC NSCLC, 69.5% in the assay with 786-0 renal and 90% in the assay with COLO 205 colon.

With `C#Cc1c2c(c(OC)c3c1OCO3)[C@H]([C@H]1OC(=O)c3c1ccc(OC)c3OC)N(C)CC2`, the growth is 86% with NCI-H23 lung; 98% in the assay on NCI-H226 lung; 94% in the assay with NCI-H322M lung; 71.8% with HOP-62 NSCLC; 96% in the assay with NCI-H460 lung; 91.2% with HOP-92 NSCLC. The growth is 60.3% in the assay with NCI-H522 lung, 65.5% in the assay on A549/ATCC NSCLC, 95.4% in the assay on 786-0 renal and 79.7% with COLO 205 colon.

For `CN1CCN(c2cc(Nc3cc(C4CC4)[nH]n3)nc(Nc3ccc(CC(=O)NCc4cccc(F)c4)cc3)n2)CC1`, the growth in the assay on NCI-H23 lung was 23.2%; in the assay on NCI-H226 lung, 3.21% (active); in the assay on NCI-H322M lung it was 20.5%; with HOP-62 NSCLC, 8.32% (active); in the assay on NCI-H460 lung, 13%; in the assay on HOP-92 NSCLC, -15.6% (active). Besides, the growth is 61.2% with NCI-H522 lung, 24.3% with A549/ATCC NSCLC, 18.3% with 786-0 renal and -54.9% (active) in the assay with COLO 205 colon.

Take `O=C(/C=C/c1ccccc1)Nc1ncc(Cc2ccccc2Cl)s1`: the growth in the assay with NCI-H23 lung was 51.8%; in the assay with NCI-H226 lung it was 48.6%; in the assay with NCI-H322M lung, 33.8%; in the assay with HOP-62 NSCLC, 18.9%; with NCI-H460 lung, 14.1%; with HOP-92 NSCLC, 65.1%. Further, the growth is -11.2% (active) with NCI-H522 lung, 30.8% in the assay on A549/ATCC NSCLC, 45.7% with 786-0 renal and 2.14% (active) with COLO 205 colon.

As to `CCOC(=O)c1ccc2c(c1)nc(-c1ccccc1)n2C1CCCCC1`, the growth in the assay with NCI-H23 lung is 90.3%; with NCI-H226 lung, 120%; with NCI-H322M lung, 83.1%; in the assay with HOP-62 NSCLC it was 65%; with NCI-H460 lung, 107%; in the assay with HOP-92 NSCLC it was 91.7%. Besides, the growth with NCI-H522 lung is 73.6%; with A549/ATCC NSCLC, 68.3%; in the assay with 786-0 renal it was 88.5%; in the assay with COLO 205 colon, 76.3%.
